# Experimental data: PubChem BioAssay (NCATS)
# Inconclusive results are not listed. Where a call stands in place of a potency, no number is given. The source made the active and inactive calls. Calls follow the shape of the dose curve; as a rule, active = well fitted cell-killing curve with a large enough effect; inconclusive = small, poorly fitted or top-dose-only effect; inactive = no such curve, though single readings can be large or run the other way.
# Assay: qHTS of pediatric cancer cell lines to identify multiple opportunities for drug repurposing: Primary screen for SK-N-MC cells (AID 1347093)
# Conditions: SK-N-MC viability, CellTiter-Glo luminescence, 48 h; series mostly up to 46 µM
# Source text: Drug repurposing or repositioning has been offered as a strategy for drug development in oncology programs. This approach has special potential for childhood cancers and other rare or orphan diseases, where the expected return on new drug development has been a disincentive to pharmaceuticals.
# In this project we exploit the poly-pharmacology of drugs to discover new indications via phenotypic screening of a panel of 19 well-characterized cell lines derived from solid tumors seen in children and adolescents. The goal is to identify approved drugs with previously unrecognized anticancer properties that has the potential to reveal new mechanisms and biological processes involved in carcinogenesis or drug resistance. We employed a titration-based paradigm (quantitative high-throughput screening or qHTS), where all compounds were tested at multiple concentrations for their effect on cell viability. Concentration-response curves (CRCs) were derived directly from the primary screen, and both potency and efficacy values were used to identify compounds with robust bioactivity profiles. We screened the NIH Chemical Genomics Center (NCGC) Pharmaceutical Collection (NPC) and Mechanism Interrogation Plate (MIPE) small molecule collections of approved and investigational compounds against these cell lines; and measured metabolically active cells after 48 hours of compound treatment as a proxy for cell viability.
# Assay Submitter: Nathalia J. Martinez, National Center for Advancing Translational Sciences, National Institutes of Health, Rockville, MD, USA; email: natalia.martinez@nih.gov
# [1] Shen, M et al. Quantitative high-throughput phenotypic screening of pediatric cancer cell lines identifies multiple opportunities for drug repurposing. Oncotarget 2017 Dec 19;9(4):4758-4772. PMID 29435139.
# The cells were obtained from University of North Carolina (UNC), Pediatric Preclinical Testing Program (PPT), and Coriell Institute (CI).
# qHTS cell viability assay:
# Cells were assayed in growth media at a density of 500-1,000 cells/well. Five microliters of cells were dispensed into 1,536-well, white, solid-bottom, TC-treated plates (Greiner Bio One) using a multidrop dispenser and incubated at 37 degrees C, 5% CO2, under a humidified atmosphere for 5 hours. Twenty-three nanoliters of compounds and controls (neutral control DMSO or positive control bortezomib at final concentration of 2.3 µM) were subsequently transferred by Kalypsys pintool. For primary screens, the MIPE collection was tested at 11-point dilutions (final concentrations range from 0.78 nM to 46 µM) and the NPC collection at 8-point dilutions (final concentrations range from 0.59nM to 46 µM). Compounds tested in follow-up screens were assayed at 11-point dilutions. Cells were incubated for 48 hours, followed by addition of 3 uL of CellTiter-Glo (Promega). After a 15 min incubation at room temperature, samples were analyzed for luminescence intensity using a ViewLux High-throughput CCD imager equipped with clear filters.
# Potency is read from the fitted curve at half-maximal effect.
row,Structure (SMILES),Potency
1,CN(C)CCN1CCN(c2cccc(Cl)c2)C1=O,inactive
2,Cc1ccc(C(=O)C(=O)O)cc1C,inactive
3,CC(Oc1c(Cl)cccc1Cl)C1=NCCN1 (stereo not given),inactive
4,O=C(O)c1ccc(OCCN2CCCCC2)cc1,inactive
5,O=[N+]([O-])c1nccn1CO[C@@H](CO)[C@H](O)CO,inactive
6,COc1c(N2C[C@@H]3CCCN[C@@H]3C2)c(F)cc2c(=O)c(C(=O)O)cn(C3CC3)c12,inactive
7,O=C(O)c1ccccc1S,inactive
8,CC(=O)N1CCN(c2ccc(O)cc2)CC1,inactive
9,C1N2CN3CN1CN(C2)C3,inactive
10,CCCCN(CCCC)C(C(N)=O)c1ccc(OC)cc1 (stereo not given),inactive
11,Cc1cnc(NS(=O)(=O)c2ccc(N)cc2)nc1,inactive
12,CCN(CC)CCN,inactive
13,CC(C)NC(=O)c1ccc(C=O)cc1,inactive
14,OC1(c2ccc(Cl)c(C(F)(F)F)c2)CCN(CCCC(c2ccc(F)cc2)c2ccc(F)cc2)CC1,6.68 µM (active)
15,CCOC(=O)[C@H](CCc1ccccc1)N[C@@H](C)C(=O)N(CC(=O)O)C1Cc2ccccc2C1,inactive
16,O=C1[C@@H]2[C@H]3CC[C@H](C3)[C@@H]2C(=O)N1CCCCN1CCN(c2ncccn2)CC1,inactive
17,Cc1cccc(C)c1NC(=O)c1cc(S(N)(=O)=O)c(Cl)cc1O,inactive
18,Nc1nc(=O)n([C@@H]2O[C@H](CO)[C@@H](O)[C@@H]2F)cc1I,inactive
19,Fc1ccc(C(c2ccc(F)cc2)N2CCNCC2)cc1,inactive
20,C#Cc1ccc(-c2ccccc2F)cc1,inactive

row,Structure (SMILES),Potency
1,O=C(Nc1ccc(Cl)cc1)Nc1ccc(Cl)c(Cl)c1,18.8 µM (active)
2,CC(C)CCCC(C)NCCC(C)C (stereo not given),inactive
3,Cc1ccc2ccc(Cl)cc2n1,inactive
4,O=C(CO)[C@@H](O)[C@H](O)[C@@H](O)CO,inactive
5,O=C(Nc1ccc(S(=O)(=O)N2CCOCC2)cc1)c1cc(Cl)ccc1NS(=O)(=O)c1ccc(Cl)s1,18.8 µM (active)
6,CCCCCC[C@@H](CCC)C(=O)O,inactive
7,CN1Cc2cc(C(=O)N3CCC(C4CCNCC4)CC3)ccc2NC(CC(=O)O)C1=O (stereo not given),inactive
8,O=C1NC(c2ccccc2)(c2ccccc2)C(=O)N1COP(=O)(O)O,inactive
9,CCCc1c2oc(C(=O)O)cc(=O)c2cc2c(=O)cc(C(=O)O)n(CC)c12,inactive
10,C/C(=N/NC(=O)c1ccncc1)C(=O)O,inactive
11,CCCCCCCCCCCCCC[N+](C)(C)C,3.35 µM (active)
12,CC(C)(C)c1cc(C=O)cc(C(C)(C)C)c1O,inactive
13,[O-][n+]1cccc(/C(Cl)=N/OC[C@@H](O)CN2CCCCC2)c1,inactive
14,O=P(O)(O)OCC(O)CO (stereo not given),inactive
15,Oc1ccc(CCNCCCCCCNCCc2ccccc2)cc1O,23.7 µM (active)
16,O=C(c1ccco1)N1CCNCC1,inactive
17,O=C(c1ccccc1)c1ccccc1,inactive
18,O=C(O)c1ccccc1Nc1cc(Cl)ccc1C(=O)O,8.2 µM (active)
19,CCC(=O)Oc1ccc2c(c1)CC[C@@H]1[C@@H]2CC[C@@]2(C)[C@H]1C[C@@H](OC(=O)CC)[C@@H]2OC(=O)CC,inactive
20,Cc1cc(O)c2c(O)c3c(O)cccc3cc2c1,inactive
